These results are taken from publication PMC7862700, “An all-to-all approach to the identification of sequence-specific readers for epigenetic DNA modifications on cytosine”.

Common to all, as to test: DAPPL (digital affinity profiling via proximity ligation, sequencing); 10 mM Tris-HCl pH 7.5, 50 mM NaCl, 1 mM DTT, 4% glycerol, room temperature, 30 min; GST-TFs on glutathione beads, 16-mer random dsDNA library, 0.1% formaldehyde crosslink after washing; high values mean tight binding
Holding throughout (conditions): protein: recombinant; tags: N-terminal GST; dsDNA, one strand shown

One assay concerns the target T1, FLI1 (Homo sapiens, UniProt Q01543 1-452).
T1 sequence: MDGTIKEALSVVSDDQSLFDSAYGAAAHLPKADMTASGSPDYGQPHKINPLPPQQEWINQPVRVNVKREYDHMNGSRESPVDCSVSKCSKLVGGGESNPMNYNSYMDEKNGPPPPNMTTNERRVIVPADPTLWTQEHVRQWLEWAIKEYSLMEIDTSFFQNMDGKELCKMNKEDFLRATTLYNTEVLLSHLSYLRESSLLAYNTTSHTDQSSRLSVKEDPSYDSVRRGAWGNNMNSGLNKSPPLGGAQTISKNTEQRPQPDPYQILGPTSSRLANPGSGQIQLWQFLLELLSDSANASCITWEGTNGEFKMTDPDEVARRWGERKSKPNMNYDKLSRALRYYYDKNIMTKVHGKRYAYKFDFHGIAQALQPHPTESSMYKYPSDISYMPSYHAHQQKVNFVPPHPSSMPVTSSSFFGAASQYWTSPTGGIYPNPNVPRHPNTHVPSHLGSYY
A digest of the protocol: (§1)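 Each value of binding signal is a hexamer's read frequency for a factor divided by the same hexamer's frequency in the tag-only sample. Barcoded, bead-captured GST fusions of human transcription factors made in yeast were pooled with that sample and incubated with 200 nmole of a random double-stranded 16-mer DNA library in Tris/NaCl/DTT/glycerol buffer at room temperature for 30 min. Washing, 0.1% formaldehyde crosslinking, proximity ligation, PCR and Illumina NextSeq500 sequencing followed.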

Another assay concerns the target T2, ELK1 (Homo sapiens, UniProt P19419 1-428).
T2 sequence: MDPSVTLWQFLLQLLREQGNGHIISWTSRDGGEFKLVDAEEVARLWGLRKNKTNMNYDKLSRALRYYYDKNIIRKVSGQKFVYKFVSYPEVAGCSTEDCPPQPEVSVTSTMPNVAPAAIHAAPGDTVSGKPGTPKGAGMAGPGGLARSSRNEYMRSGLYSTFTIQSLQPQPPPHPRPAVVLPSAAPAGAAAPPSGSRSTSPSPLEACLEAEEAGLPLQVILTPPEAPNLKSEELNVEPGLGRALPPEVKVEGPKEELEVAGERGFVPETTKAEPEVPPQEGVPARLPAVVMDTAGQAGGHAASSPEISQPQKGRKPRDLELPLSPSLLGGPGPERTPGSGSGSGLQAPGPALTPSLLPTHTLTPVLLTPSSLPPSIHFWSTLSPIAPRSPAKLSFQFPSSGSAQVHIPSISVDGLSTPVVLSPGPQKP
In short, it runs like this:
as §1

A further assay addresses T3, GABPA (Homo sapiens, UniProt Q06546 1-454).
T3 sequence: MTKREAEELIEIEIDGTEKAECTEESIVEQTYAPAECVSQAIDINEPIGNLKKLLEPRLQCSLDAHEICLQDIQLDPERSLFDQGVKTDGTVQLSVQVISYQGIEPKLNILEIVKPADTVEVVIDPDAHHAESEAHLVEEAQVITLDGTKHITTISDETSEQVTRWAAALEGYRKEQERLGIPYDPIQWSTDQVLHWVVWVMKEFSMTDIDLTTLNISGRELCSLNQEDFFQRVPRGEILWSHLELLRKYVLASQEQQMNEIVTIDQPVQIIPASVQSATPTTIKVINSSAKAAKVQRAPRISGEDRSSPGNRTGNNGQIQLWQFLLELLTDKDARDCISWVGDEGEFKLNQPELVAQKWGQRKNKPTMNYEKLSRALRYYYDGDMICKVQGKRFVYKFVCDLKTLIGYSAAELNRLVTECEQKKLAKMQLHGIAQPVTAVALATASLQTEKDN
A digest of the protocol:
as §1

The target of another assay is T4, ERG (Homo sapiens, UniProt P11308 1-479).
T4 sequence: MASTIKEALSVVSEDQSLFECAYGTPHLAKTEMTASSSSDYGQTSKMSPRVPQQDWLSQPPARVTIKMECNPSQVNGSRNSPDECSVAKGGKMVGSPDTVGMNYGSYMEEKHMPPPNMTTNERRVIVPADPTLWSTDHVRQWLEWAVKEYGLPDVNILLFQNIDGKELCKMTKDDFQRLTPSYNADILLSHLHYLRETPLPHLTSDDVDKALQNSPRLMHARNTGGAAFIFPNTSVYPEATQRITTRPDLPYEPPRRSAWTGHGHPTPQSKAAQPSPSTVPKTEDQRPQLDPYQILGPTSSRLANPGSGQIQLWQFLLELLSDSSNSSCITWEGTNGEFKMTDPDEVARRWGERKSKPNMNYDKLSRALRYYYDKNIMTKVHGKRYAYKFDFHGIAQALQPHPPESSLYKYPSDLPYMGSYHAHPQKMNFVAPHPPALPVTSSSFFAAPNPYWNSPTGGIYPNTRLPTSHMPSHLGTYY
In short, it runs like this: as §1

In the next assay the target is ELF1 (Homo sapiens, UniProt P32519 1-619). A digest of the protocol:
as §1

A further assay deals with T5, EHF (Homo sapiens, UniProt Q9NZC4 1-300).
T5 sequence: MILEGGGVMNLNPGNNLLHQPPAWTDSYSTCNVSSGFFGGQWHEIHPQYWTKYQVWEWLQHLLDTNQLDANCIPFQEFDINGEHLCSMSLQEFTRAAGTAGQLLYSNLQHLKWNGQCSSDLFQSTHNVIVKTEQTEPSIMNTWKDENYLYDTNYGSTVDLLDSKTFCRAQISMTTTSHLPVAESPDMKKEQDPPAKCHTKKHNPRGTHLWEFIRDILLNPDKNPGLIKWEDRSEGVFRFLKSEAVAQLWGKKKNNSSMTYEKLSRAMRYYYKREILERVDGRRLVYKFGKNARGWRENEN
A digest of the protocol: as §1

Assay [1] has as its target SPI1 (Homo sapiens, UniProt P17947 1-270). A digest of the protocol: as §1
In another assay the target is SPIB (Homo sapiens, UniProt Q01892 1-262). A digest of the protocol: as §1
Chain of SPIB (Q01892 whole entry): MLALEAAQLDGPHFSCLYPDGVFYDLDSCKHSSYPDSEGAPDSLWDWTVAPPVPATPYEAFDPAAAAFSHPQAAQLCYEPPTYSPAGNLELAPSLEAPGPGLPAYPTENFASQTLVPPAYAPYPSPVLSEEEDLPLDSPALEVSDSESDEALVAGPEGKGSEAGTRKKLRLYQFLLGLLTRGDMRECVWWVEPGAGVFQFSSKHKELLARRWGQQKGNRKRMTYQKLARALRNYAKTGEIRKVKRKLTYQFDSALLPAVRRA
A further assay has as its target T6, ELK3 (Homo sapiens, UniProt P41970 1-407).
T6 sequence: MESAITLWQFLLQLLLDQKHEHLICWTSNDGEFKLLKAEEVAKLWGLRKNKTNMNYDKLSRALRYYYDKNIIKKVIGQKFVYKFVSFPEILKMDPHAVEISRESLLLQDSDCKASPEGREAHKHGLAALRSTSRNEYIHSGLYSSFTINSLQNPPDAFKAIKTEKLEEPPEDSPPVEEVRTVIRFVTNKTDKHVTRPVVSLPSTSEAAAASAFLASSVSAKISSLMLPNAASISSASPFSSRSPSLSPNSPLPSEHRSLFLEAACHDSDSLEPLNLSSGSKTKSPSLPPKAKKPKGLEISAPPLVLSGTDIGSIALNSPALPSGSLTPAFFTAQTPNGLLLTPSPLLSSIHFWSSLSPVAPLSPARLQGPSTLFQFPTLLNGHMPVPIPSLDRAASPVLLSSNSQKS
A digest of the protocol: as §1

The next assay deals with T7, FEV (Homo sapiens, UniProt Q99581 1-238).
T7 sequence: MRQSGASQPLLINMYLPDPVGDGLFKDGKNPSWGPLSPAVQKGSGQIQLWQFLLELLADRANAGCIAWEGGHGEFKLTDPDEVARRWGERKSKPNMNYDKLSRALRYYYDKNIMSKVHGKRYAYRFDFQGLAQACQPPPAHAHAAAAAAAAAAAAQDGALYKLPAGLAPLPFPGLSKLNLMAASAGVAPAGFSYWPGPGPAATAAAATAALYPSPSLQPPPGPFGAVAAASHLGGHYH
A digest of the protocol: as §1

In another assay the target is ETV5 (Homo sapiens, UniProt P41161 1-510). A digest of the protocol: as §1
Chain of ETV5 (P41161 whole entry): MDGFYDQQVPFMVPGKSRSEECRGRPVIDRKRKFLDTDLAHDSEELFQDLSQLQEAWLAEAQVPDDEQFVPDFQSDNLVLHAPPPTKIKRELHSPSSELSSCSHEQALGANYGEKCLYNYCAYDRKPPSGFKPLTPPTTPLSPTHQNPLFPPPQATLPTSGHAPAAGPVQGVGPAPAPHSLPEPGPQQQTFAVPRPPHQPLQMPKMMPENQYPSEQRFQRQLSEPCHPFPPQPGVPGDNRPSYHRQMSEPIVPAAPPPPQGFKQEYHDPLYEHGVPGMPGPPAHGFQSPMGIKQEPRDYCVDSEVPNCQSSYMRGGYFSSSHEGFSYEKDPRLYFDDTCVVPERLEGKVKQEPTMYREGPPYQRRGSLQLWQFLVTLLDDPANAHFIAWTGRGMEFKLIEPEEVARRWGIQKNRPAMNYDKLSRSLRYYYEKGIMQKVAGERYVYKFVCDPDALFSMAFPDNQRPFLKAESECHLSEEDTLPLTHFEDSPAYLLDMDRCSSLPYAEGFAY
Another assay has as its target T8, SPIC (Homo sapiens, UniProt Q8N5J4 1-248).
T8 sequence: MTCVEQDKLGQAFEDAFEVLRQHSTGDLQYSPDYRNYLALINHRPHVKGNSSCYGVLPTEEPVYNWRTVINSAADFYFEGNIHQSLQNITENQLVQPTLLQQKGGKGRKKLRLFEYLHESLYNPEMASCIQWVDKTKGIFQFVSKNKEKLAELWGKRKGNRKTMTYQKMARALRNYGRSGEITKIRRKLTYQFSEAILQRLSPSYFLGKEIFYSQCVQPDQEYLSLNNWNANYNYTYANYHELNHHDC
In short, it runs like this:
as §1

A further assay deals with ELF4 (Homo sapiens, UniProt Q99607 1-663). A digest of the protocol:
as §1

For a further assay, the target named is T9, ELK4 (Homo sapiens, UniProt P28324-2 1-405).
T9 sequence: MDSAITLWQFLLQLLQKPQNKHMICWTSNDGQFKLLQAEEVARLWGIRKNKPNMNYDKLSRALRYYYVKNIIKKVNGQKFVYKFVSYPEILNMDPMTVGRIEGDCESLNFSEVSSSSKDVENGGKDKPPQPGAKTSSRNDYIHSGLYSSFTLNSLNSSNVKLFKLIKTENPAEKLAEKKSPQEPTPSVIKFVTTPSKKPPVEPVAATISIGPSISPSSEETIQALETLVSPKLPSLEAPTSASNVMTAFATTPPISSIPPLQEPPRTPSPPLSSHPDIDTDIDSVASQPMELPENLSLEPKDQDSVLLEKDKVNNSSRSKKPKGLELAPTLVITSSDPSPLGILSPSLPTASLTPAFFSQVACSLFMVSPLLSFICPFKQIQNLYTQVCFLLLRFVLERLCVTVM
A digest of the protocol:
as §1

The target of another assay is T10, ETV2 (Homo sapiens, UniProt O00321 1-342).
T10 sequence: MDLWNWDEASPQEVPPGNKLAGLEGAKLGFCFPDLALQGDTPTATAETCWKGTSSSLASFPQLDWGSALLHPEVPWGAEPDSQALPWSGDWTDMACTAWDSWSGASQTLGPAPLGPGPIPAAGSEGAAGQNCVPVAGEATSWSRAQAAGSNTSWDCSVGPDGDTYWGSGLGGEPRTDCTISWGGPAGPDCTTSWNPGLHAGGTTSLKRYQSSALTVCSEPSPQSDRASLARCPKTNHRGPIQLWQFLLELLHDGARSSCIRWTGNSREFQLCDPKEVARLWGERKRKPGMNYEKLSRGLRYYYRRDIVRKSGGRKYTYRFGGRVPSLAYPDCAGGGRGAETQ
In short, it runs like this: as §1

A further assay has as its target T11, ELF3 (Homo sapiens, UniProt P78545 1-371).
T11 sequence: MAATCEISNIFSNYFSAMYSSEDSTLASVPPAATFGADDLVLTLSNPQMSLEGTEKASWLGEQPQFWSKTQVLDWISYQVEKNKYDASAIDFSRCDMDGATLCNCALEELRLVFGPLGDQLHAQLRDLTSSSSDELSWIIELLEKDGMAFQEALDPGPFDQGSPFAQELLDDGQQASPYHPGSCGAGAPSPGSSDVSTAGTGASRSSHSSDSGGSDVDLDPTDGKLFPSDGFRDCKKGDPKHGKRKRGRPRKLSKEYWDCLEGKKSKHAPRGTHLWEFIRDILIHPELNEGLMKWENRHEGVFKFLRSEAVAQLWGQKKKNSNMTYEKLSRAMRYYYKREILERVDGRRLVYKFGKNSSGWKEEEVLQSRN
In short, it runs like this: as §1

Another assay addresses ETV1 (Homo sapiens, UniProt P50549 1-477). A digest of the protocol:
as §1

For assay [2], the target named is SPI1 (Homo sapiens, UniProt P17947 1-270). A digest of the protocol: as §1
The source holds these as a separate data set.

Chain of ETV1 (P50549 whole entry): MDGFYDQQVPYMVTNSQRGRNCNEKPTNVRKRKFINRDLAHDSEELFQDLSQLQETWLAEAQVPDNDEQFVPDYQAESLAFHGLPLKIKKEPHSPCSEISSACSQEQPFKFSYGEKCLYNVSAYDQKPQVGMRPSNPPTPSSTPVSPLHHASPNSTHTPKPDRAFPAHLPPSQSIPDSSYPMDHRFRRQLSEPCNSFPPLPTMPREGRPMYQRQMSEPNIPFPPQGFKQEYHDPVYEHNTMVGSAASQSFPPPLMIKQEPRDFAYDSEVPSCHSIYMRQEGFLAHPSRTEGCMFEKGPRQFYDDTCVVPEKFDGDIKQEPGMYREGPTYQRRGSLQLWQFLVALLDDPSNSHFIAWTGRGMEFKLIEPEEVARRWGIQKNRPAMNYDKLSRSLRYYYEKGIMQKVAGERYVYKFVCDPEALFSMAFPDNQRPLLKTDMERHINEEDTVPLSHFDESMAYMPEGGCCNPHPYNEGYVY
Chain of ELF1 (P32519 whole entry): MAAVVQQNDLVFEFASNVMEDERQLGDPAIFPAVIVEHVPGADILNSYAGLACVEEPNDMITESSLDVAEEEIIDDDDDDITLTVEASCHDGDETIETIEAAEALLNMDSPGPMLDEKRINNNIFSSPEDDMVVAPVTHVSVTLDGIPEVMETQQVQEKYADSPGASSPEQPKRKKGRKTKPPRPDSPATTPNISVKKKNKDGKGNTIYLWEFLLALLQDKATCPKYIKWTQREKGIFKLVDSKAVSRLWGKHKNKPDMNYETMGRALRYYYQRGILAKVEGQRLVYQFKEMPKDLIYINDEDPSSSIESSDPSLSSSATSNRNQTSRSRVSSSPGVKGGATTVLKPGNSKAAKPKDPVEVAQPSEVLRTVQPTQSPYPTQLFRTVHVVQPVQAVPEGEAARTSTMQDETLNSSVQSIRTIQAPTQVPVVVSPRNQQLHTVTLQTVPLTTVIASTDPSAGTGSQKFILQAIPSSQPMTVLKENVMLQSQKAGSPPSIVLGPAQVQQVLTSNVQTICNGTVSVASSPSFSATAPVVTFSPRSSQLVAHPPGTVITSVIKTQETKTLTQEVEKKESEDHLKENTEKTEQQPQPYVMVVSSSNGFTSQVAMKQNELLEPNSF
Chain of ELF4 (Q99607 whole entry): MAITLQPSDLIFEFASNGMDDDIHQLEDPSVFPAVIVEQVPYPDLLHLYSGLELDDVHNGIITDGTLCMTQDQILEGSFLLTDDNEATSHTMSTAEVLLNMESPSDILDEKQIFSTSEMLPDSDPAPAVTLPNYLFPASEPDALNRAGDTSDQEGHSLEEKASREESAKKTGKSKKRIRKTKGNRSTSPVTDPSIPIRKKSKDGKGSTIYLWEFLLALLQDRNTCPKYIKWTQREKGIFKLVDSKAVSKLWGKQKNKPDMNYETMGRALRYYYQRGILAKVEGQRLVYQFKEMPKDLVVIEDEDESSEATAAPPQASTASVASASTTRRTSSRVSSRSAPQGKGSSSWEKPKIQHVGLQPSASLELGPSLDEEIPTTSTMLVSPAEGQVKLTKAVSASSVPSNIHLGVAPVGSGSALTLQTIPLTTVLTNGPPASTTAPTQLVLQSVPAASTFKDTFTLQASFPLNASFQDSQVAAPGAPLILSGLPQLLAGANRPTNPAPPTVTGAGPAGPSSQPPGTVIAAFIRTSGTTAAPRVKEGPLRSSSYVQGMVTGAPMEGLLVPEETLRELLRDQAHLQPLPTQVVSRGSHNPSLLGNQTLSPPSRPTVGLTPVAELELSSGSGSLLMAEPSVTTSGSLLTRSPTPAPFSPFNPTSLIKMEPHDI

In the case of ATATGT, the binding signal with FLI1 is 1.09 fold enrichment (6-mer frequency, TF over GST control); with ELK1, 1.08 fold enrichment (6-mer frequency, TF over GST control); with GABPA it was 1.16 fold enrichment (6-mer frequency, TF over GST control); with ERG, 1.1 fold enrichment (6-mer frequency, TF over GST control); with ELF1, 1.2 fold enrichment (6-mer frequency, TF over GST control); with EHF it was 1.13 fold enrichment (6-mer frequency, TF over GST control). For the same sequence, the binding signal in the assay with SPI1 [1] is 1.09 fold enrichment (6-mer frequency, TF over GST control); in the assay with SPIB it was 1.18 fold enrichment (6-mer frequency, TF over GST control); with ELK3, 1.14 fold enrichment (6-mer frequency, TF over GST control); with FEV, 1.11 fold enrichment (6-mer frequency, TF over GST control); in the assay with ETV5, 1.1 fold enrichment (6-mer frequency, TF over GST control); with SPIC it was 1.18 fold enrichment (6-mer frequency, TF over GST control). For the same sequence, the binding signal with ELF4 was 1.14 fold enrichment (6-mer frequency, TF over GST control); with ELK4 it was 1.21 fold enrichment (6-mer frequency, TF over GST control); with ETV2, 1.04 fold enrichment (6-mer frequency, TF over GST control); with ELF3 it was 1.14 fold enrichment (6-mer frequency, TF over GST control); with ETV1, 1.12 fold enrichment (6-mer frequency, TF over GST control).
Regarding GGAAGT, the binding signal in the assay with FLI1 is 2.88 fold enrichment (6-mer frequency, TF over GST control); with ELK1 it was 3.29 fold enrichment (6-mer frequency, TF over GST control); in the assay with GABPA it was 2.57 fold enrichment (6-mer frequency, TF over GST control); with ERG, 3.6 fold enrichment (6-mer frequency, TF over GST control); with ELF1, 2.87 fold enrichment (6-mer frequency, TF over GST control); with EHF it was 3.23 fold enrichment (6-mer frequency, TF over GST control). The binding signal with SPI1 [2] was 4.86 fold enrichment (6-mer frequency, TF over GST control); in the assay with SPIB, 3.19 fold enrichment (6-mer frequency, TF over GST control); in the assay with ELK3, 3.36 fold enrichment (6-mer frequency, TF over GST control); with FEV, 3.88 fold enrichment (6-mer frequency, TF over GST control); in the assay with ETV5, 3.34 fold enrichment (6-mer frequency, TF over GST control); with SPIC it was 3.41 fold enrichment (6-mer frequency, TF over GST control). Besides, the binding signal is 2.72 fold enrichment (6-mer frequency, TF over GST control) in the assay with ELF4; 2.27 fold enrichment (6-mer frequency, TF over GST control) with ELK4; 2.85 fold enrichment (6-mer frequency, TF over GST control) in the assay with ETV2; 3.25 fold enrichment (6-mer frequency, TF over GST control) with ELF3; 3.33 fold enrichment (6-mer frequency, TF over GST control) with ETV1.
